From PubChem BioAssay

Each compound was assayed on Sonic hedgehog protein (Shh) (assay: small-molecule binders of Shh protein, primary screen, biochemical, small-molecule microarray, 635/667 nm fluorescence (AID 1151;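 note: Shh protein binding to compounds spotted on small-molecule microarray slides; score combines spot fluorescence intensity with signal-to-noise across triplicate slides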)). Settings: small-molecule microarray binding, 635 nm fluorescence; higher = more signal.

| Compound | composite z-score |
| --- | --- |
| CCC(CC)C(O)C1C=CC2C(=O)NC(=O)C2N1Nc1ccc(Cl)cc1Cl (stereo not given) | 0.463 |
| C=C(CCCC)/C(=C/C[C@@H](OC(=O)c1ccncc1)c1ccc(OCCO)cc1)c1cc(C(=O)OC)ccc1OC | 1.41 |
| CO[C@H]1O[C@H](CO)[C@@H](OC(=O)Nc2cccc(F)c2)[C@H](OC(=O)Nc2ccccc2)[C@@H]1OC(=O)Nc1ccccc1 | 1.17 |
| C=C(COC)C(=O)CC[C@@H](OC(C)=O)c1ccc(CO)o1 | 2.14 |
| COC(=O)[C@H](Cc1ccccc1)N1CC2=C[C@@H](C3CC3)n3c(=O)n(C)c(=O)n3[C@H]2[C@@H]1[C@@H](O)Cc1ccccc1 | 1.4 |
| C=C[C@H](CO[Si](CC)(CC)CC)N(Cc1ccc(OC(C)=O)c(OC)c1)S(=O)(=O)c1ccc(Br)cc1 | 1.15 |
| C=CCOC(=O)[C@H]1[C@@H]2C(=O)O[C@@H](c3ccccc3)[C@@H](c3ccccc3)N2[C@@H](c2ccc(OCCOC(=O)[C@H]3C[C@H]4C(=O)N[C@@H](CCCCNC(C)=O)C(=O)N4[C@H]3c3ccc(O)cc3)cc2)[C@]12C(=O)Nc1ccc(I)cc12 | 2.09 |
| CC(C)C(O)C1C=CC2C(=O)NC(=O)C2N1Nc1ccc(Cl)cc1Cl (stereo not given) | 0.292 |
| COc1ccc([Si](C)(C)[C@H]2[C@H](CCO)O[C@@]3(C(=O)N(Cc4ccc(N(C=O)c5ccccc5)cc4)c4ccccc43)[C@@H]2C)cc1 | 0.399 |
| CC(C)C(O)C1C=CC2C(=O)N(c3ccccc3)C(=O)C2N1Nc1ccc([N+](=O)[O-])cc1 (stereo not given) | -0.688 |
| CC(C)C[C@@H]1NC(=O)[C@H](C(C)C)NC(=O)[C@@]23C(=O)N[C@@H](Cc4ccccc4)C2[C@H](C)[C@@]2(C)O[C@H]2C3/C=C/CC/C=C/CNC1=O (stereo not given in full) | 1.71 |
| CC1(C)[C@@H]2CC(C(O)C3C=CC4C(=O)N(c5ccccc5)C(=O)C4N3Nc3ccc([N+](=O)[O-])cc3)=C[C@H]1C2 (stereo not given in full) | 0.808 |
| COc1ccccc1CN1C(=O)c2ccccc2[C@@]2(Cc3ccccc3N(CC(C)C)C2=O)[C@@H]1c1ccc(CO)cc1 | -0.452 |
| CC1CC/C=C\[C@H]2OC34C=CCN(C(C)(C)C)C(=O)[C@H]3N(C(C)CO)C(=O)[C@@H]4C2C(=O)O1 (stereo not given in full) | 0.622 |
| O=C(NCCO)C1=C[C@H](Oc2ccccc2I)[C@@H](O)[C@H](N(Cc2ccco2)C(=O)Cc2ccccc2)C1 | 0.412 |
| CN(C)CCCC[C@@H]1NC(=O)[C@H]2C[C@@H](C(=O)NCCCCCCN)[C@@H](c3ccc(O)cc3)N2C1=O | 2.03 |
| COC(=O)C(CC#Cc1ccc2c(c1)[C@]1(C(=O)N2)[C@H](c2ccc(OCCO)cc2)N2[C@H](c3ccccc3)[C@H](c3ccccc3)OC(=O)[C@H]2[C@@H]1C(=O)N1CCc2cc(OC)c(OC)cc2C1)C(=O)OC | 1.91 |
| [N-]=[N+]=Nc1ccccc1[C@H]1OC(c2ccc(OCCCO)cc2)=N[C@@]1(CCS(=O)(=O)c1ccccc1)C(N)=O | 0.176 |

| Compound | composite z-score |
| --- | --- |
| COC(=O)[C@@]1(Cc2ccc(F)cc2)[C@H]2c3cc(C(=O)N(C)C)n(Cc4ccccc4)c3C[C@H]2CN1C(=O)c1ccccc1 | 0.0292 |
| COc1cc(COC(C)=O)ccc1OC(C)=O | 0.857 |
| CN1C(=O)C2C=CC(C(O)C#Cc3ccccc3)N(N3CCCCC3)C2C1=O (stereo not given) | 0.841 |
| NC(=O)NCC#Cc1ccc2c(c1)[C@]1(C(=O)N2)[C@H](C(N)=O)[C@H]2C(=O)O[C@H](c3ccccc3)[C@H](c3ccccc3)N2[C@@H]1c1ccc(O)cc1 | -0.41 |
| CO[C@H]1O[C@H](CO)[C@@H](OC(=O)Nc2ccc(Oc3ccccc3)cc2)[C@H](OC(=O)Nc2ccc3c(c2)OCO3)[C@H]1OC(=O)Nc1ccc2c(c1)OCO2 | 1.41 |
| CC(C)NC(=O)[C@@H]1c2ccccc2C(=O)N(C2Cc3ccccc3C2)[C@H]1c1ccc(CO)cc1 | 0.231 |
| CCCc1cc2c(n1Cc1cc(F)cc(F)c1)C(C)C1CN(C(=O)c3ccccc3)C(C)(C(=O)OC)C21 (stereo not given) | -0.236 |
| [N-]=[N+]=Nc1ccccc1[C@@H]1OC(c2ccc(OCCCO)cc2)=N[C@]1(CCS(=O)(=O)c1ccccc1)C(N)=O | -0.398 |
| O=C1c2ccccc2[C@](Cc2ccccc2I)(C(=O)NCCN2CCOCC2)[C@H](c2ccc(CO)cc2)N1Cc1ccccc1Cl | 1.43 |
| O=C(N1CCCCC1)[C@]1(Cc2ccccc2)N=C(c2ccc(OCCCO)cc2)O[C@@H]1c1ccccc1 | -0.412 |
| CC(=O)NCCCC[C@@H]1NC(=O)[C@H]2C[C@@H](C(=O)NCCCCCCNC(=O)CS)[C@@H](c3ccc(O)cc3)N2C1=O | 1.22 |
| O=C(CS)NCCCCCCNC(=O)[C@@H]1C[C@@H]2C(=O)NCC(=O)N2[C@@H]1c1cccc(OCCO)c1 | 0.88 |
| CC[C@@H]1C=C(C(=O)O)[C@H](c2ccc(Br)cc2)N1S(=O)(=O)c1ccc(C)cc1 | 0.248 |
| CCOC(=O)C[C@H]1[C@H](OC(=O)c2ccccc2-c2ccccc2)[C@@H](NC(=O)CC(C)C)c2cc(OCCCO)ccc2N1C(=O)Cc1ccc(OC)cc1 | 0.222 |
| CCCC[C@@H]1C[C@H]1[C@@H](NC(=O)c1cccs1)c1ccc(-c2ccccc2)cc1 | 1.73 |
| COc1ccc(-c2cc3c(c(-c4ccc(Oc5ccccc5)cc4)n2)[Si](C(C)C)(C(C)C)OC3)cn1 | 1.08 |
| CC(C)C(=C=CC[C@@H](O)c1ccc(OCCO)cc1)C[C@@H](O)COCc1ccccc1 | 2.09 |
